Screening data: PubChem BioAssay, several laboratories
PAX8 inh HTS – inhibitors of PAX8-driven TPO luciferase reporter, primary screen, RMG-I cells, single concentration; actives 1.2% (n = 360,000); SteadyGlo, 24 h; inhibition, % at 12.6 µM;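 active means mean replicate inhibition at least 60% with every replicate also reaching 60%; inconclusive means only one of the two criteria is met; inactive means mean below 60% and not all replicates reaching 60%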;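 further: luciferase light reporting Pax8 driven TPO promoter activity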
LGR2 antag – inhibitors of bursicon-induced LGR2 CRE-luciferase signal, primary screen, cell-based, HEK293, CRE-luciferase reporter, bursicon stimulation; bursicon-stimulated, 4 h; inhibition, % at 9.99 µM; actives 0.35% (n = 380,000);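 active means drop in luminescence signal, shown as inhibition above about 50% in the replicate tests, limit read from the data, passing the limit was not always enough; inconclusive means probably only some replicates passing the limit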;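 further: agonist challenge used bursicon conditioned medium at about half maximal strength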
CF NFkB block – inhibitors of PAF-induced NF-kB signaling, primary screen, cell-based, GFP fluorescence, uHTS; actives 0.86% (n = 360,000); KKLEB NF-kB-GFP reporter, GFP fluorescence overnight; inhibition, % at 5 µM;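 active means at least 50% inhibition at 5 µM, scaled per plate between neutral and stimulator controls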;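 further: PAF is a Pseudomonas aeruginosa culture filtrate used as stimulus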
EWS-Fli inh – EWS/Fli-driven NR0B1 reporter inhibitors, primary screen, A673 cells, NR0B1 luciferase, luminescence, MLPCN library | viability-normalised | inhibition, % at 12.6 µM | actives 0.67% (n = 350,000) | AID 651661, 2012;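 active means mean inhibition of at least 50% after viability correction, with every replicate also passing that limit; inconclusive means mean reaches 50% but only one of two replicates passes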;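 further: firefly luciferase signal divided by Alamar Blue viability fluorescence both relative to DMSO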
Shn3 inh set2 – reduction of Shn3 3'UTR firefly luciferase signal, primary screen, Schnurri-3 inhibitor project, cell-based, Clone20 osteoblasts, set 2. Clone20 osteoblast Shn3 3'UTR firefly luciferase, 24 h. inhibition, % at 12.5 µM. actives 0.52% (n = 360,000);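 active means mean inhibition of at least 75% with every replicate also reaching 75%; inconclusive means mean inhibition at least 75% but some replicate below; inactive means mean inhibition below 75%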
KKLEB cytotox – cytotoxicity in KKLEB CF airway cells, primary screen, cytotoxicity control for CF NF-kB inhibitor project, cell-based, uHTS, fluorescence assay plates | KKLEB CF airway cells viability, ATPlite luminescence, overnight; stronger effect = lower value; cells stimulated with P. aeruginosa culture filtrate | AID 602141, 2011 | activity change (cytotoxicity), % at 5 µM | actives 0.36% (n = 360,000);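 active means corrected activity change at or below -50% at 5 µM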
CF NFkB inh conf – inhibitors of PAF-induced NF-kB signaling, retest, confirmation, cell-based, GFP fluorescence, single concentration | actives 64% (n = 1,300) | inhibition, % at 5 µM | KKLEB CF airway cells, overnight | shares compounds with CF NFkB block; in the data active means inhibition above about 40%;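 further: stimulus PAF is a Pseudomonas aeruginosa filtrate and not platelet activating factor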
Numbers stand for hits; – = inactive; ? = inconclusive; · = no result given. The list is not random: actives were taken first. Their share in the collection is about 2%.

SMILES	PAX8 inh HTS	LGR2 antag	CF NFkB block	EWS-Fli inh	Shn3 inh set2	KKLEB cytotox	CF NFkB inh conf
CC(C)C#Cc1ccc2c(c1)O[C@H](CN(C)Cc1cncnc1)[C@@H](C)CN([C@@H](C)CO)S2(=O)=O	·	–	·	–	·	·	·
CCCCOC(=O)Nc1ccc(S(=O)(=O)Nc2nc(C)cc(C)n2)cc1	·	–	53.3	–	–	–	–
COc1ccc(-n2cccc2/C=C/[N+](=O)[O-])cc1	–	·	–	–	–	–	·
c1ccc(N2CCN(c3ncnc4sc5c(c34)CCC5)CC2)cc1	·	·	58.8	·	–	–	42.3
COc1ccc2nc(Nc3nc(CSc4nc5ccccc5[nH]4)cc(=O)[nH]3)nc(C)c2c1	–	86.8	102.8	·	–	–	101.4
CC1CCc2sc3ncnc(N4CCOCC4)c3c2C1 (centres undefined)	·	·	50.8	·	–	–	57.4
C[C@H](CO)N1C[C@H](C)[C@H](CN(C)Cc2ccc3c(c2)OCO3)OCCCC[C@H](C)Oc2ccc(NC(=O)NC3CCCCC3)cc2C1=O	–	–	·	–	·	·	·
O=C(C[C@@H]1C=C[C@@H](NS(=O)(=O)c2ccccc2)[C@@H](CO)O1)N1CCC(Cc2ccccc2)CC1	·	–	·	–	·	·	·
Cc1ccc(S(=O)(=O)CCC(=O)c2ccc(F)cc2)cc1	95.5	–	85.2	·	–	–	–
COc1cccc(-c2ccc3ncnc(NCc4cccc(C)c4)c3c2)c1	–	–	69.0	–	–	–	62.2
CCC/C(=C1/c2ccccc2C(=O)N1c1ccccc1)c1ccc(O[C@@H]2CCCCO2)cc1	–	–	–	–	–	–	·
COc1ccc(S(=O)(=O)N(C)C[C@H]2Oc3c(NC(=O)Nc4ccc(F)cc4)cccc3C(=O)N([C@@H](C)CO)C[C@@H]2C)cc1	·	–	·	–	·	·	·
COc1cccc(NC(=O)N[C@H]2CC[C@H](CC(=O)Nc3ccc(-c4ccccc4)cc3)O[C@H]2CO)c1	–	–	·	–	·	·	·
C[C@@H]1CN([C@H](C)CO)C(=O)c2cc(-c3ccc(F)cc3)cnc2O[C@H]1CN(C)C(=O)c1ccccc1F	·	–	·	–	·	·	·
Cc1ccc(S(=O)(=O)NC[C@@H]2CC[C@@H]3[C@@H](CN3Cc3cc(-c4ccccc4)on3)O2)cc1	·	·	·	–	·	·	·
Oc1ccc(Cl)cc1Cc1cc(Cl)ccc1O	–	·	77.0	–	–	–	90.2
CCOC(=O)C1(C(=O)OCC)COC(=O)C1CN1Cc2cc3ccccc3nc2C1 (centres undefined)	–	–	69.0	–	–	–	74.4
CC(C)c1nc(NCCO)c(C#N)c2c1CCCC2	–	·	71.2	–	–	–	55.0
O=C(CSc1nc(C2CC2)nc2ccccc12)Nc1ccccc1	–	–	–	–	–	–	·
C=CCN(CC=C)c1ncnc2[nH]ncc12	–	–	65.0	–	–	–	63.0
O=C(CCN1CCCCC1)N[C@H]1CC[C@@H](CCNS(=O)(=O)c2ccc(Cl)cc2)O[C@@H]1CO	–	–	·	–	·	·	·
COc1cccc(NC(=O)CN(C)CC(=O)Nc2ccc(C)c([N+](=O)[O-])c2)c1	–	–	65.7	–	–	–	75.7
O=C(Nc1ccc(C(=O)O)cc1)Nc1ccc([N+](=O)[O-])cc1	–	–	–	–	–	–	·
O=[N+]([O-])c1ccccc1-c1ccc(/C=N/n2cnnc2)o1	·	·	–	·	–	–	·
CN(C(=O)COc1ccccc1C(=O)NCCOc1ccccc1)c1ccccc1	74.0	87.7	56.9	·	93.7	–	–
SMILES	PAX8 inh HTS	LGR2 antag	CF NFkB block	EWS-Fli inh	Shn3 inh set2	KKLEB cytotox	CF NFkB inh conf
COc1ccc(O)c(/C=N/Nc2nc(C)cc(-c3ccccc3)n2)c1	–	–	–	–	–	–	·
CCCCNc1cc(C(=O)O)cc(S(N)(=O)=O)c1Oc1ccccc1	–	–	61.5	–	–	–	–
N#C[C@@H]1[C@H](c2ccccc2-c2ccccc2)[C@H](CO)N1C(=O)NC1CCCCC1	·	–	·	–	·	·	·
C[C@@H]1CN([C@@H](C)CO)C(=O)c2cc(C3=CCCCC3)cnc2O[C@@H]1CN(C)C(=O)Nc1ccc(F)cc1	–	–	·	–	·	·	·
O=C(OC1CCOC1=O)c1ccccc1C(=O)c1ccc(Cl)c([N+](=O)[O-])c1 (centres undefined)	·	·	71.9	·	–	–	51.5
CNC(=O)COC(=O)c1ccccc1C(=O)c1ccc(Cl)c([N+](=O)[O-])c1	–	102.4	90.5	–	–	–	111.7
C[C@@H]1CN([C@@H](C)CO)C(=O)CCCn2nncc2CO[C@@H]1CN(C)C(=O)Nc1ccc(-c2cccs2)cc1	–	–	–	–	–	–	·
COc1ccc(-c2cncnc2-c2ccc(OC)cc2O)cc1	–	–	61.9	–	–	–	82.9
C[C@@H]1CN([C@H](C)CO)C(=O)CCCn2nncc2CO[C@H]1CN(C)C(=O)Nc1ccnc(N2CCOCC2)c1	–	–	–	–	–	–	·
CC(C)c1nc(Cl)c(C#N)c2c1CCCC2	–	–	55.4	–	–	–	77.3
O=C(c1cncc(Br)c1)N1CCc2ccccc2C1	·	·	51.4	·	–	–	55.6
CCCCN(CCCNC(=O)c1ccc2c(c1)NC(=O)CN2C)c1ccccc1	?	91.0	64.6	–	–	–	–
CC1CCc2c(sc3ncnc(N4CCOCC4)c23)C1 (centres undefined)	·	·	66.2	·	–	–	62.8
O=C(CSc1nc(C2CC2)nc2ccccc12)Nc1ccccc1Cl	–	–	59.6	–	–	–	–
COc1ccc(CN(C)C[C@H]2Oc3ccc(NC(=O)Nc4cccc5ccccc45)cc3CC(=O)N([C@H](C)CO)C[C@H]2C)cc1	–	–	·	–	·	·	·
O=C(NNC(=S)Nc1cccc(C(F)(F)F)c1)c1ccccc1Cl	?	–	–	–	–	–	·
Cc1ccc(S(=O)(=O)N(C)C[C@@H]2OCCCC[C@@H](C)Oc3ccc(NS(=O)(=O)c4ccc(F)cc4)cc3C(=O)N([C@H](C)CO)C[C@@H]2C)cc1	–	–	·	–	·	·	·
Cc1ccc2c(c1)[C@H]1[C@H](CO2)[C@H](c2ccccc2)[C@]2(C)C(=O)Nc3cc(Cl)ccc3C(=O)N12	·	·	–	·	–	–	·
CCOC(=O)N1C(=O)[C@](CC)(c2ccccc2)N1C(=O)OCC	–	–	56.2	–	–	–	–
CN1c2ccc(-c3ccc(F)cc3)cc2[C@H]2[C@H](CCN2C(=O)Cc2ccccn2)[C@@H]1CO	–	–	·	–	·	·	·
O=C(NNC(=S)Nc1cccc(C(F)(F)F)c1)c1cccc(Cl)c1	–	–	50.7	·	–	–	76.6
Oc1ccccc1C1CC(c2cccs2)=NC(c2ccc(Cl)cc2)N1 (centres undefined)	–	–	64.7	–	–	–	–
CCc1ccc2c(c1)/C(=C/C(=O)c1cccs1)C(=O)N2	·	·	–	·	–	–	·
COc1ccc(S(=O)(=O)Nc2ccc3c(c2)C(=O)N(C)C[C@@H](OC)[C@H](C)CN[C@@H](C)CO3)cc1	–	–	·	–	·	·	·
